In the library only some 2.4% were active in any assay of this set; here they are far more common.
D2 PAM-1 = human D2 receptor positive allosteric modulation; P14416; DiscoveRx D2 beta-arrestin cells, luminescence, 90 min; 100% = 57 uM dopamine signal; potentiation, % (concentration not given with the values); 0.23% of 360,000 active; in the data active means potentiation above about 50%
Target sequence (P14416 whole entry, looked up): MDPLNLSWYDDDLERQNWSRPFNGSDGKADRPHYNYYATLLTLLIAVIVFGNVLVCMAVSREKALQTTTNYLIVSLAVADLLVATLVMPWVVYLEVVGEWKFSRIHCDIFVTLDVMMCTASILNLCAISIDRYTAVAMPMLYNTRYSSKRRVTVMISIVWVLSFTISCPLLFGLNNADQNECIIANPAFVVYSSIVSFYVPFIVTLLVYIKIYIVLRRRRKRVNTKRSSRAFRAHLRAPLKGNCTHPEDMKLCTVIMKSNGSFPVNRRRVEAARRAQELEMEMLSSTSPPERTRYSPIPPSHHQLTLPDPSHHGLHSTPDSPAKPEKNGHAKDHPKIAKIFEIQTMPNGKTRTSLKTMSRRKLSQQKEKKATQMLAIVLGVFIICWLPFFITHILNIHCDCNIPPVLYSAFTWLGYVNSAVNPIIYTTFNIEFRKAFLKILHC
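D2 cells co-treated with compound plus 50 nM dopamine (EC20) for 90 min at 37 deg C to detect potentiation. Beta-arrestin recruitment was read as enzyme-fragment luminescence after 1 h at ambient temperature. Full response was set by 57 uM dopamine.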
D2 ag-1 = activates the human D2 dopamine receptor; HEK293 T-REx D2 cells, calcium flux agonist mode; activation, % at 2 µM; 0.53% of 340,000 active;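 active means activation over 3 SD above normal in the single-dose calcium agonist read, cut at about 30% in these data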
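Calcium-flux readout, 1 cycle/sec over 180 s following compound pin transfer, in inducible HEK293 Trex D2 cells (force-coupled); dopamine controls included. Positive calcium responses during this window marked compounds as potential agonists.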
D2 antag = antagonizes the human D2 dopamine receptor | HEK293 TREx D2 cells, calcium flux, dopamine EC80 | AID 485344 | P14416 | 2% of 340,000 active | inhibition, % at 10 µM; in the data active means inhibition above about 30%; inactive means below that, where a call was filed
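Cells plated overnight at 30 C with tetracycline; no-wash calcium dye, 30–90 min RT; 10 s baseline; compound pinned; 180 s read; EC80 dopamine added; another 180 s read.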
D2 ag-2 = human D2 receptor agonism in beta-arrestin assay; activation, % (concentration not given with the values); P14416; 0.084% of 360,000 active; DiscoveRx PathHunter D2 beta-arrestin, luminescence, 90 min; 100% = 57 uM dopamine signal; in the data active means activation above about 40%
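Agonist mode: compounds alone added to overnight-plated D2 PathHunter cells for 90 min at 37 C, with 57 uM final dopamine (EC100) defining full response. Beta-arrestin recruitment detected by chemiluminescent reagent, read after 1 h at ambient temperature.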
D2 PAM-2 = positive allosteric modulators of human D2 dopamine receptor; 0.34% of 340,000 active; potentiation, % at 10 µM; P14416; HEK293 T-REx D2, calcium flux, EC20 dopamine potentiation;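 active means potentiation over 3 SD above the plate norm, cut at about 30% in these data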
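Cells plated with tetracycline inducer and held overnight at 30 C; calcium dye loaded 30–90 min at room temperature; baseline taken, compound added and read 180 s; EC20 dopamine then added and read 180 s.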
Of the large screens only hits and unclear results are named; the others gave an inactive call.

COc1ccc(S(=O)(=O)N(C)CC(=O)NCc2ccco2)cc1OC	D2 antag 34
COc1ccc(Nc2nc(N)c3cc(OC)c(OC)cc3n2)cc1	none (no result: D2 PAM-1, D2 antag, D2 ag-2, D2 PAM-2)
Cc1cc2c(cc1NS(=O)(=O)c1cccc(C#N)c1)n(C)c(=O)c(=O)n2C	none (no result: D2 PAM-1, D2 ag-1, D2 antag, D2 ag-2)
CCOc1ccc(S(=O)(=O)N(C)CC(=O)NCc2ccco2)cc1	none (no result: D2 PAM-2)
C=CCNC(=O)CN1CCC(c2nc3cc(C)c(C)cc3[nH]2)CC1	none
COc1ccc(CN2CCCC(C(=O)Nc3cccc(-n4cccn4)c3)C2)cc1 (stereo unspecified)	D2 antag 79
CCCNC(=O)CSc1nc2ccc(OCC)cc2s1	D2 antag 35
c1cc2c3c(cccc3c1)NC(c1ccc3c(c1)OCO3)N2	D2 ag-2 44
N#C/C(=C\c1ccc(O)c(Br)c1)C(=O)NCc1ccccc1	D2 antag 69
CCCC12CN3CC(CCC)(CN(C1)C3c1ccc(OCc3ccccc3)cc1)C2=O (stereo unspecified)	none (no result: D2 PAM-1, D2 antag, D2 ag-2)
COCOc1ccc(-c2oc3c(C/C=C(\C)CCC=C(C)C)ccc(O)c3c(=O)c2OCOC)c(OCOC)c1	none (no result: D2 ag-1, D2 antag, D2 PAM-2)
COc1ccc(Cc2noc(CN(C)C3CC(C)(C)NC(C)(C)C3)n2)cc1OC	none
O=C(Nc1cccc(-c2nc3ccccc3[nH]2)c1)c1c(F)cccc1F	none (no result: D2 PAM-1, D2 antag, D2 ag-2)
O=C(Nc1c(-c2ccc3c(c2)OCO3)[nH][nH]c1=O)c1cccc(C(F)(F)F)c1	none (no result: D2 ag-1, D2 antag, D2 PAM-2)
CCC1ON(C(C)C)C2c3nc4ccccc4n3CC12 (stereo unspecified)	D2 antag 32
NC(N)=NCCCC(NC(=O)c1ccccc1)C(=O)Nc1ccc2ccccc2c1 (stereo unspecified)	D2 antag 53.7
CCOP(=O)(OCC)/C(=N/OC(=O)c1cccc([N+](=O)[O-])c1)C(N)=O	none
CCc1cccc(OCC(=O)Nc2ccc(C)c(S(=O)(=O)N3CCCCCC3)c2)c1	D2 antag 31.4
COc1ccccc1N1C(=O)CSC1=S	D2 PAM-2 32
CCOc1ccc(OCC)c(NC(=O)C2CCCN(S(=O)(=O)c3cc(Br)cc4c3N(C(=O)CC)CC4)C2)c1 (stereo unspecified)	none (no result: D2 PAM-1, D2 antag, D2 ag-2)
COc1ccc(C)cc1N/C(N)=N/c1nc(C)cc(C)n1	none
COc1cc(NC(=O)c2cc3c(=O)n(Cc4ccco4)ccc3nc2C)cc(OC)c1OC	none (no result: D2 PAM-1, D2 antag, D2 ag-2)
Cc1cc(C)n2nc(CCc3nc4nc(C)cc(C)n4n3)nc2n1	none (no result: D2 PAM-1, D2 ag-2)
COc1cccc(C(=O)NCC2CCCN(C3CCCCC3)C2)c1OC (stereo unspecified)	D2 antag 57.2
COc1ccc(C)cc1NC(=O)NC1CCCCCCC1	D2 antag 32
Cc1cccc(N2C(=O)C3C4C=CC(CC4)C3C2=O)c1 (stereo unspecified)	none
O=C(OCCN1C(=O)c2cccc3c(N4CCOCC4)ccc(c23)C1=O)c1cc(Cl)cc(Cl)c1	D2 ag-1 48.3 (no result: D2 PAM-1, D2 ag-2)
O=C(COC(=O)c1cc[n+]([O-])cc1)Nc1ccc(Br)cc1	none
O=C(CCC(=O)c1ccc(F)cc1)Nc1cc(Cl)cc(Cl)c1	D2 antag 39
Cc1ccc(Cl)cc1N(C)C(=O)c1cc2ccc3cccnc3c2[nH]1	none (no result: D2 PAM-1, D2 ag-1, D2 antag, D2 ag-2)
O=C(CCc1ccc(S(=O)(=O)N2CCOCC2)cc1)N/N=C/c1ccc(O)c(O)c1O	D2 PAM-1 82, D2 ag-2 inconclusive
Cc1ccc(S(=O)(=O)N2[C@@H](c3ccc(Cl)cc3)C(C(=O)O)=CC[C@H]2c2ccc(C(C)C)cc2)cc1	D2 antag 39
CSCCC(N=C1NS(=O)(=O)c2ccccc21)C(=O)NCCc1ccccc1 (stereo unspecified)	D2 antag 42.0
CCCCn1c(N)c(N(CC)C(=O)c2cccc(F)c2)c(=O)[nH]c1=O	none
Cc1nnc(N2CCCC(C(=O)Nc3cccc(C(F)(F)F)c3)C2)c2nn(-c3ccccc3)c(C)c12 (stereo unspecified)	none (no result: D2 PAM-1, D2 ag-1, D2 antag, D2 ag-2)
Cc1ccc(Cn2c(CCNC(=O)C(C)C)nc3ccccc32)cc1	none (no result: D2 PAM-1, D2 antag, D2 ag-2)
COc1cc(/C=C/CN2CCC(Oc3ccc(C(=O)N4CCCC4)cc3)CC2)ccc1O	none
CC(C)(C)OC(=O)N1CCC(c2c(C(=O)NCc3cccc(Cl)c3)cnn2-c2ccc(F)cc2)CC1	none (no result: D2 PAM-1, D2 antag, D2 ag-2)
CCSc1nnc2ccc(-c3ccco3)nn12	D2 PAM-2 37
O=C(N/N=C/c1cccnc1)C1CCCCC1	D2 PAM-2 32.0
O=C(CCCCCn1c(=S)[nH]c2ccc(N3CCOCC3)cc2c1=O)NCc1cccc(Cl)c1	D2 PAM-2 39
CN1CCC(N(C)S(=O)(=O)c2ccc(F)cc2F)CC1	D2 antag 33
O=c1ccc2ccccc2c2ccccc12	none (no result: D2 ag-1, D2 antag, D2 PAM-2)
Cc1nc2nc(SCC(=O)c3cccc([N+](=O)[O-])c3)[nH]c2cc1Br	D2 antag 38
CCCCCN1CC(O)=C(c2nc3ccccc3[nH]2)C1=N	D2 antag 39
COc1ccc(NC(=O)C(=O)NCC(c2cccnc2)N2CCc3ccccc3C2)cc1 (stereo unspecified)	none (no result: D2 PAM-1, D2 antag, D2 ag-2)
CCc1nnc(NC(=O)c2ccc(-c3ccc(Cl)cc3)o2)s1	none
CCC(C)C(NC(N)=O)C(=O)NC1CCC(C)CC1 (stereo unspecified)	D2 antag 32.9 (no result: D2 PAM-1, D2 ag-2)
Cc1ccc2oc(-c3ccc(Cl)c(NC(=O)c4ccc(OC(C)C)cc4)c3)nc2c1	none (no result: D2 PAM-1, D2 antag, D2 ag-2)
CN(C)CCCCOc1ccccc1F	none
O=C(c1ccccc1)N1CCN(Cc2ccc3c(c2)OCO3)CC1	none
COc1ccc(-n2c(=O)c3c(c4cc(OC)ccc4n3C)n(C)c2=O)cc1	none (no result: D2 PAM-1, D2 antag, D2 ag-2, D2 PAM-2)
CCN(CC)CCN(C)C(=O)c1[nH]c(C(F)(F)F)nc1-c1ccccc1	none (no result: D2 ag-1, D2 antag, D2 PAM-2)
O=C(COc1ccc(F)cc1)Nc1ccc(OCc2cc(=O)n3ccsc3n2)cc1	none (no result: D2 PAM-1, D2 antag, D2 ag-2)
CN(CC(=O)Nc1ccc(Cl)cc1)C(=O)CNC(=O)Cc1cccc2ccccc12	none
Cn1cc(Cl)c(C(=O)N/N=C/c2ccc(OS(=O)(=O)c3ccccc3)cc2)n1	D2 PAM-2 40
Cc1ccccc1/C(N)=N/OC(=O)/C=C/c1ccccc1	D2 PAM-1 86.9, D2 ag-2 inconclusive
CC(C(=O)Nc1ccccc1)N1CCN(c2ccccn2)CC1 (stereo unspecified)	D2 ag-1 40
Cc1ccc(C)c(N2CCN(CC3CCCCC3)CC2)c1	D2 antag 62
CCOc1ccc(N(CC(=O)NC(C)CC)S(C)(=O)=O)cc1 (stereo unspecified)	D2 antag 38
COCCCNC(=O)c1ccc(Cn2c(=O)c3ccccc3n(CC(N)=O)c2=O)cc1	none (no result: D2 PAM-1, D2 antag, D2 ag-2)
